Screen size: about 400,000 compounds; about 5,500 (1.4%) were called active. About 9% were inconclusive and are not listed. Calls come from the whole dose curve; as a rule, active = well fitted cell-killing curve with a large enough effect; inconclusive = small, poorly fitted or top-dose-only effect, or effect the other way; inactive = flat fitted curve, though single readings scatter. What follows is part of a selection rich in actives, with near analogues and random picks from the rest. A call without a number means that no potency is given here.
Potency is the fitted concentration of half-maximal effect.

This test is described as follows: qHTS assay for MDR1-selective chemotherapeutics: Primary screen using the parental adenocarcinoma cell KB-3-1. Note: nearly all actives have a fitted effect of over 60% in size. The conditions noted are these: KB-3-1 viability, CellTiter-Glo ATP luminescence, 72 h; series mostly up to 46.1 µM. Put shortly: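 Luminescent ATP read-out (CellTiter-Glo) measures survival of drug-naive KB-3-1 cells after 72 h compound exposure at 37 °C. Titration series was screened from lowest to highest concentration, with DMSO vehicle plates as background controls.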
For the compound `O=C(Nc1ccccc1N1CCN(C(=O)c2ccccc2)CC1)c1ccco1`, the Potency entry is “inactive”.

On to `Cc1cccc(C)c1NC(=O)CNC(=O)c1c(C)nn(-c2ccccc2)c1C`, for which the Potency entry was “inactive”.

For `Cc1ccc(C)c(N2C(=O)N(Cc3c(F)cccc3Cl)c3ccccc3S2(=O)=O)c1`, the Potency entry was “inactive”. For `Cc1ccc2cccc(NC(=O)c3ccc(OC(C)C)cc3)c2n1`, the Potency entry is “inactive”. Take `O=[N+]([O-])c1ccccc1S(=O)(=O)Nc1cccc2cccnc12`: the Potency result was “inactive”. The value for `CCN(C(=O)c1ccc(Br)cc1)c1ccccc1` was “inactive”; that for `CCC1CCCCN1S(=O)(=O)c1ccc(NC(=O)c2cc(=O)c3ccccc3o2)cc1` (stereo not given) was “inactive”; that for `Cc1cc(-c2ccc(S(=O)(=O)N3CCc4ccccc4C3)s2)on1` was “inactive”. Regarding `COc1cc(C(=O)NCc2ccncc2)cc(Br)c1OCc1ccccc1`, the Potency result was “inactive”.

Take `COc1cccc2cc(-c3nc(Cl)c4c5c(sc4n3)CC(C)CC5)c(=O)oc12` (stereo not given): the Potency result was “inactive”. On to `COc1cccc(N2CCN(S(=O)(=O)c3ccc4c(c3)CCCN4C(C)=O)CC2)c1`, for which the Potency entry was “inactive”.

On to `COc1ccc(NC(=O)COC(=O)C2COc3ccccc3O2)cc1` (stereo not given), for which the Potency entry was “inactive”. In the case of `Cc1csc2nc(COc3ccc(NC(=O)COc4ccccc4)cc3)cc(=O)n12`, the Potency entry was “inactive”. As for `Cn1c(=O)c2c(nc(SCC(=O)Nc3ccc(F)cc3)n2Cc2ccc(Cl)cc2)n(C)c1=O`, the Potency result is “inactive”.

Regarding `CCOC(=O)C1=CC[C@@H](c2ccccc2)N(S(=O)(=O)c2ccc(C)cc2)[C@H]1c1ccc(CC)cc1`, the Potency entry was “inactive”. Take `CN(Cc1cncn1C)c1ncnc2ccc(-c3ccc4c(c3)OCO4)cc12`: the Potency result is “inactive”. The value for `Cc1cccc(-n2c(=O)c3c(c4cc(C)ccc4n3C)n(CC(=O)Nc3ccccc3Cl)c2=O)c1` was “inactive”; that for `COc1ccc2c(C)c(CCC(=O)NCc3ccc(OC)c(OC)c3)c(=O)oc2c1` was “inactive”; that for `CC(NC(=O)c1cccc2ccccc12)c1ccc2c(c1)CCCC2` (stereo not given) was 10.3 µM (active). Take `Cc1cc(=O)oc2cc(OCC3CC(c4ccccc4Cl)=NO3)ccc12` (stereo not given): the Potency was 1.3 µM (active). For `O=C(COC(=O)c1ccccc1OCCOc1ccccc1)Nc1cccc(Br)c1` the value was “inactive”. As for `O=C(Nc1ccccc1F)c1ccc(S(=O)(=O)N2CCCCCC2)cc1`, the Potency result is “inactive”. For `Cc1nn(-c2ccccc2)c(C)c1NC(=O)COC(=O)c1cc(Cl)ccc1O` the value was “inactive”.

Regarding `CC1(C(=O)Nc2cccnc2)Cc2c(-c3ccccc3)ccnc2O1` (stereo not given), the Potency entry was “inactive”. For `Cc1cccc(Nc2nc(C)nc(N)c2S(=O)(=O)c2ccccc2)c1` the value was “inactive”; for `CCN(Cc1ccccc1)S(=O)(=O)c1ccc2c(c1)CCCN2C(C)=O`, “inactive”; for `COc1ccc(C)cc1N(CC(=O)N1CCC(C)CC1)S(=O)(=O)c1ccc(C)cc1`, “inactive”. For `Cc1ccc(Nc2ccccc2N)cc1` the value was 20.6 µM (active); for `O=C1N(Cc2ccccc2)c2ccc(Cl)cc2C1(O)c1c[nH]c2ccccc12` (stereo not given), “inactive”; for `CN(C)C1CN(Cc2cn(Cc3ccccc3)nn2)S(=O)(=O)C1` (stereo not given), “inactive”. On to `CC(=O)c1ccc(NC(=O)COc2ccccc2-c2nc(-c3ccccc3)no2)cc1`, for which the Potency result was “inactive”. For the compound `CNC(=O)C[C@H]1C(=O)N(c2ccc(OC)cc2)C[C@@H]1Cc1ccccc1`, the Potency result was “inactive”. The value for `COc1ccccc1NC(=O)C1=C(C)Nc2nc(SCC(=O)c3ccc(C)cc3)nn2C1c1ccccc1C` (stereo not given) was “inactive”; that for `CC12CCC(C(=O)N(NC(=O)c3ccccc3O)C1=O)C2(C)C` (stereo not given) was 16.4 µM (active).

`CNCCCOc1cc2nc(N3CCCN(C)CC3)nc(NC3CCN(C)CC3)c2cc1OC`: the Potency result was “inactive”. On to `CC(=O)Nc1cccc(C(=O)OCC(=O)c2ccc3c(c2)OCO3)c1`, for which the Potency entry is “inactive”.

Take `COc1ccc(-c2nc(=N)sn2-c2ccccc2)cc1`: the Potency entry is “inactive”. For the compound `O=C(OC12CC3CC(CC(C3)C1)C2)c1ccc(NCc2cc(O)ccc2O)cc1`, the Potency is 7.31 µM (active). Regarding `COc1ccc(C2CC(=O)N(Cc3ccccc3C)c3c2c(C)nn3-c2nc(C)cc(C)n2)c(OC)c1` (stereo not given), the Potency result was “inactive”. In the case of `Cc1cccc(NC(=S)N2CCC(C(=O)c3ccc(F)cc3)CC2)c1`, the Potency entry was “inactive”. `O=C(Nc1ccon1)c1nc[nH]c1C(=O)NCc1ccccc1`: the Potency was 5.8 µM (active).

For `CCOc1ccc(NC(=O)Cn2c(=O)n(CCCC(=O)NCc3ccc4c(c3)OCO4)c(=O)c3ccccc32)cc1`, the Potency entry is “inactive”.

Regarding `CCOc1ccc(CCNC(=O)c2ccc3c(c2)sc2nc(-c4ccc(F)cc4)cn23)cc1OCC`, the Potency result is “inactive”. For `CC1(Cc2ccccc2C#N)C(=O)Nc2ccc(-c3ccc4[nH]ccc4c3)cc21` (stereo not given) the value was 6.51 µM (active). As for `Cc1ccc(NC(=O)Nc2sc3nc4n(c(=O)c3c2C)CCC(C)CC4)c(Cl)c1` (stereo not given), the Potency entry was “inactive”. As for `O=C(NN=Cc1ccccc1O)NN=Cc1ccccc1O`, the Potency is 14.6 µM (active).

Turning to `COc1cc(-c2c(-c3ccc4c(c3)OCO4)noc2C)ccc1F`, the Potency was 3.26 µM (active). The value for `CCOC(=O)/C(=C\c1ccc([N+](=O)[O-])cc1)C(=O)c1cc(C(C)=O)c(Nc2ccccc2)s1` was 3.26 µM (active); that for `O=C(Cc1cccs1)N1CCCC(c2nc(-c3ccc(S(=O)(=O)N4CCCC4)cc3)no2)C1` (stereo not given) was “inactive”. The value for `O=C(Cn1c(=O)n(Cc2ccco2)c(=O)c2ccccc21)NCC1CCCO1` (stereo not given) was “inactive”; that for `COc1ccc(CNC(=O)c2ccc3c(c2)nc2n3CCOC2)c(OC)c1` was “inactive”; that for `O=S(=O)(NCC(c1ccccc1)N1CCc2ccccc21)c1ccccc1` (stereo not given) was “inactive”. For `CC1Cc2ccccc2N1S(=O)(=O)c1ccc(Cl)nc1` (stereo not given) the value was “inactive”. In the case of `CCc1ccccc1NS(=O)(=O)c1ccc2nc(-c3ccccc3)[nH]c2c1`, the Potency result is “inactive”. The value for `Cc1ccccc1CN1CCC(CNC(=O)c2cc3ccc4cccnc4c3[nH]2)CC1` was “inactive”.

Values taken from PubChem BioAssay AID1347075 (National Center for Advancing Translational Sciences (NCATS), 2019).
